In test [1] the test system is Wnt5a (protein binding on small-molecule microarray). In words: small molecules binding Wnt5a protein – biophysical, small-molecule microarray, 635/667 nm fluorescence, primary screen (AID 1142).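 Note: fluorescence read at 667 nm with signal to noise per printed feature.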 Particulars: 635 nm fluorescence, higher = more signal.
The nature of test [2]: ATP-based viability of Huh7 replicon cells – cell-based, CellTiter-Glo luminescence, basal, 48 h, cytotoxicity control for HCV replication inhibitor project, primary screen (AID 1143).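 Note: Huh7 hepatoma cells carrying a hepatitis C replication reporter with no stimulus; test concentration not given here.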 As to conditions: higher = more signal, called active from +8 up or from −8 down.
A short description of test [3]: Pseudomonas biofilm growth suppression – PAO1 strain, BacTiter-Glo luminescence, LB-PBS, primary screen (AID 1144). Particulars: P. aeruginosa PAO1 biofilm, 12 h, higher = more signal.
The nature of test [4]: basal CRE-LacZ reporter activity in PC12 – cell-based, unstimulated, primary screen (AID 1145). As to conditions: no forskolin, luminescence, 4.5 h, higher = more signal, called active from +8 up or from −8 down.
The nature of test [5]: forskolin-driven CRE-LacZ activity in PC12 – cell-based, CRE-LacZ reporter, forskolin-stimulated, primary screen (AID 1146).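 Note: PC12 cells with 6xCRE LacZ reporter stimulated by forskolin 10 µM; beta-galactosidase reporter signal reflecting CREB driven transcription.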 Particulars: luminescence, 4.5 h, higher = more signal, called active from +8 up or from −8 down.
Test [6] deals with Streptavidin (Streptomyces avidinii) (UniProt P22629). In words: compounds binding control protein streptavidin – biophysical, small-molecule microarray, 635/667 nm fluorescence, artefact control for SMM compound annotation, primary screen (AID 1147).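 Note: signal reflects streptavidin binding to arrayed compounds as a control protein.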 Particulars: higher = more signal.
Chain of Streptavidin (Streptomyces avidinii) (P22629 whole entry, looked up): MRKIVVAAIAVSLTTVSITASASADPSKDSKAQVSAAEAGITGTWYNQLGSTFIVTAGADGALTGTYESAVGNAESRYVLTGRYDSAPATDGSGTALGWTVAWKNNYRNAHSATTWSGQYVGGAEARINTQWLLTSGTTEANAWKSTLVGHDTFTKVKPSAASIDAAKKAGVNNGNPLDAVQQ
A short description of test [7]: probe aInhba binding on compound microarray – biochemical, small-molecule microarray, 635/667 nm fluorescence, primary screen (AID 1148).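 Note: score merges 667nm spot fluorescence with signal-to-noise for antibody binding to printed compounds.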 As to conditions: higher = more signal.
In test [8] the target is Torsin-1A (Homo sapiens) (UniProt O14656). In words: TOR1A wild-type binding on microarray – cell lysate, small-molecule microarray, lysate, 635/667 nm, primary screen (AID 1149). As to conditions: COS7 hTOR1A-WT lysate, 635 nm fluorescence, higher = more signal.
Chain of Torsin-1A (Homo sapiens) (O14656 whole entry, looked up): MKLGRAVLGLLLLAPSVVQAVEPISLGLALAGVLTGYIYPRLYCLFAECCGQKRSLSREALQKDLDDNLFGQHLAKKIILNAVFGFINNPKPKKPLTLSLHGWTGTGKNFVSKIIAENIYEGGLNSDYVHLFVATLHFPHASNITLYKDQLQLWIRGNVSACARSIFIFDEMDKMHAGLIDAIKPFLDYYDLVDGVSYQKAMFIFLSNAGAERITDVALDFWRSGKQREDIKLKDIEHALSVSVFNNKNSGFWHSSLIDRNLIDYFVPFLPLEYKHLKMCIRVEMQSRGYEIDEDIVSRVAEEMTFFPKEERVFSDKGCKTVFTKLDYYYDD
The target is the same in test [9]. In words: torsin A mutant lysate binding on microarrays – cell lysate, small-molecule microarray, COS7 lysate, 635/667 nm fluorescence, primary screen (AID 1150).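 Note: score pools 667 nm emission and signal to noise measuring lysate protein binding.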 As to conditions: COS7 hTOR1A mutant lysate, 635 nm fluorescence, higher = more signal.
Test [10] relates to Sonic hedgehog protein (Shh). In words: Sonic hedgehog microarray binding compounds – biochemical, small-molecule microarray, 635/667 nm fluorescence, primary screen (AID 1151).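 Note: Shh protein binding to compounds spotted on small-molecule microarray slides; score combines spot fluorescence intensity with signal-to-noise across triplicate slides.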 As to conditions: 635 nm fluorescence, higher = more signal.

The source made the active and inactive calls. Unless noted, the rule behind the calls is not given here.

As to `CCCNC(=O)[C@@]1(Sc2ccc(C)cc2)CC(=O)N(C(C)C)[C@@H]1c1ccc(CO)cc1I`, the composite z-score is -0.272 in [1]; -1 in test [6]; -0.186 in [7]; 0.0671 in test [8]; 0.157 in [9]; -0.42 in test [10]. Besides, the z-score was -1.07 (inactive) in test [2], 0.767 (inactive) in [3], -0.412 (inactive) in test [4] and 0.892 (inactive) in test [5].

As for `CCOC(=O)C1=CCC(c2ccccc2)N(S(=O)(=O)c2ccc([N+](=O)[O-])cc2)C1` (stereo not given), the composite z-score in [1] is -0.206; in test [6], 0.108; in [7], -0.128; in test [8] it was 0.331; in [9] it was 0.458; in test [10], 0.188. Further, the z-score in test [2] is -3.61 (inactive); in test [3], 0.697 (inactive); in test [4], 1.23 (inactive); in test [5] it was -0.536 (inactive).

As to `CC(CO)N1C(=O)[C@@H]2[C@H]3C(=O)OCC=C[C@H]3OC23C=CCN(c2ccc(Cl)cc2)C(=O)[C@@H]13` (stereo not given in full), the composite z-score was -0.691 in [1]; -2.13 in test [6]; -0.26 in test [7]; -2.73 in test [8]; -2.95 in test [9]; -0.721 in test [10]. The z-score in test [2] is 0.359 (inactive); in test [3], 2.78 (inactive); in test [4], 0.866 (inactive); in test [5], 0.154 (inactive).

In the case of `[N-]=[N+]=Nc1ccccc1C[C@]1(C(=O)O)N=C(c2ccc(OCCCO)cc2)O[C@H]1c1ccccc1N=[N+]=[N-]`, the composite z-score in test [1] was 0.0284; in test [6], 1.58; in test [7], 0.362; in test [8], 0.327; in [9], 0.241; in test [10] it was -0.0242. For the same compound, the z-score is -1.26 (inactive) in test [2], 0.0243 (inactive) in test [3], 0.274 (inactive) in [4] and -1.65 (inactive) in test [5].

For the compound `Cc1ccc(N2C(=O)c3ccccc3[C@](C)(C(=O)NCc3ccccc3)[C@@H]2c2ccc(CO)cc2)nc1`, the composite z-score in test [1] was 0.135; in [6] it was 0.0831; in [7] it was 0.0561; in [8] it was 0.197; in test [9], 0.185; in test [10], 0.547. Moreover, the z-score in test [2] was -2.21 (inactive); in [3], 0.493 (inactive); in test [4], 0.351 (inactive); in test [5], -1.32 (inactive).

Take `COc1ccc(C(O)C2C=CC3C(=O)N(c4ccccc4)C(=O)C3N2Nc2ccccc2)cc1` (stereo not given): the composite z-score in test [1] was 0.256; in [6], 0.571; in test [7] it was 0.105; in test [8] it was -0.109; in test [9] it was 0.692; in test [10], 0.393. Further, the z-score in test [2] is -0.0351 (inactive); in test [3], -0.0851 (inactive); in test [4] it was 0.426 (inactive); in test [5], -0.356 (inactive).

In the case of `COc1cc2c(cc1O)C(c1cccs1)N(Cc1sc3ccccc3c1Cl)CC2` (stereo not given), the composite z-score in test [1] was 0.702; in test [6], 1.64; in test [7], 0.122; in test [8] it was 1.43; in [9], 1.56; in [10], 0.953. In addition, the z-score in [2] is -2.5 (inactive); in test [3] it was 0.546 (inactive); in test [4], -0.141 (inactive); in test [5], 0.93 (inactive).

As for `[N-]=[N+]=NCc1ccccc1[C@H]1OC(c2ccc(OCCCO)cc2)=N[C@@]1(CCS(=O)(=O)c1ccccc1)C(=O)NCc1ccccc1`, the composite z-score in test [1] was 0.486; in test [6] it was 1.25; in test [7] it was 0.282; in [8] it was 0.61; in test [9], 0.563; in test [10], -0.081. The z-score in [2] was -1.14 (inactive); in test [3], 0.318 (inactive); in test [4], 0.549 (inactive); in test [5], -0.0054 (inactive).

With `[N-]=[N+]=NCc1ccccc1[C@H]1OC(c2ccc(OCCCO)cc2)=N[C@@]1(Cc1ccccc1)C(=O)NCCN1CCOCC1`, the composite z-score in test [1] was 0.526; in test [6], 1.13; in [7], 0.555; in test [8], 1.03; in test [9], 0.604; in test [10], 0.502. The z-score is -3.01 (inactive) in [2], -0.206 (inactive) in test [3], 1.53 (inactive) in test [4] and -0.355 (inactive) in [5].

Consider `CN1C(=O)C2C(C1=O)C1C=C(CCCO)C2C(C2CC2)N1Cc1cc2c(cc1Br)OCO2` (stereo not given), for which the composite z-score came out at 0.0949 in test [1]; 0.838 in test [6]; 0.0569 in [7]; 1.2 in test [8]; 1.5 in [9]; 0.265 in test [10]. For the same compound, the z-score in test [2] was -1.57 (inactive); in test [3], -0.0766 (inactive); in test [4], 1.26 (inactive); in test [5] it was 2.6 (inactive).

As to `CC(C)C[C@@H]1NC(=O)[C@H]2C[C@@H](C(=O)NCCCCCN)[C@@H](c3cccc(OCCO)c3)N2C1=O`, the composite z-score is -0.0295 in test [1]; -0.174 in [6]; -0.008 in test [7]; 0.67 in test [8]; 0.207 in test [9]; -0.414 in test [10]. In addition, the z-score in [2] is -0.707 (inactive); in [3], -0.887 (inactive); in test [4] it was 0.273 (inactive); in test [5], -0.673 (inactive).

On to `Cc1ccc(S[C@]2(C(=O)NCc3ccccc3)CC(=O)N(Cc3cc(C(F)(F)F)cc(C(F)(F)F)c3)[C@@H]2c2ccc(CO)cc2I)cc1`, for which the composite z-score in test [1] is -0.309; in test [6], -0.649; in test [7], -0.0523; in test [8], -0.199; in test [9] it was -0.298; in [10] it was -0.757. Also, the z-score in test [2] was -1.24 (inactive); in [3], -0.314 (inactive); in test [4], 0.479 (inactive); in [5], 0.279 (inactive).

As to `C=C(CCCC)/C(=C/C[C@H](OC(C)=O)c1ccc(OCCO)cc1)c1cc(C(=O)OC)ccc1OC`, the composite z-score in test [1] is 0.613; in [6], 0.156; in [7], 0.0363; in [8], -0.453; in [9] it was 0.886; in [10] it was 0.803. Besides, the z-score in [2] is -1.03 (inactive); in test [3] it was -0.8 (inactive); in test [4], 8.05 (active); in test [5], -0.499 (inactive).

Turning to `CN(C)CCCNC(=O)[C@@H]1c2ccccc2C(=O)N(C2CCCCC2)[C@H]1c1ccc(CO)cc1`, the composite z-score in test [1] came to 0.76; in test [6], 0.139; in test [7], 0.271; in test [8], 0.567; in [9], 1.03; in test [10] it was 1.81. Also, the z-score in test [2] is -0.395 (inactive); in test [3], -0.312 (inactive); in test [4] it was 1.24 (inactive); in test [5], -0.291 (inactive).

For the origin of these results see PubChem BioAssay.
